Reference: PubChem BioAssay (NCATS)
Records with an inconclusive call do not appear. The source made the active and inactive calls. Calls come from the whole dose curve; as a rule, active = well fitted curve in the direction sought with a large enough effect; inconclusive = small, poorly fitted or top-dose-only effect, or another doubt; inactive = no such curve, though single readings can be large; an effect the other way counts as inactive or inconclusive.

Key:
[1] = OV-SAHO Cancer Cell Toxicity qHTS against the NCATS CANVASS Library (AID 1347348); details: OV-SAHO viability, CellTiter-Glo luminescence, 72 h; series mostly up to 38.3 µM; note: nearly all actives have a fitted effect of over 55% in size
Summary of the method: (§1)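 1000 cells/well seeded and rested 4 h at 37 °C before pin transfer of compounds in an 11-pnt series. Exposure 72 h at 37 °C/5% CO2; viability by CellTiter-Glo luminescence after 15 min at room temperature.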

[2] = Panc-1005 Cancer Cell Toxicity qHTS against the NCATS CANVASS Library (AID 1347349); details: Panc-1005 viability, CellTiter-Glo luminescence, 72 h; series mostly up to 38.3 µM; note: nearly all actives have a fitted effect of over 60% in size
Summary of the method: as §1

[3] = SW1088 Cancer Cell Toxicity qHTS against the NCATS CANVASS Library (AID 1347350); details: SW1088 viability, CellTiter-Glo luminescence, 72 h; at 38.3 µM (top of the series); note: nearly all actives have a fitted effect of over 75% in size
Summary of the method: as §1

[4] = U-118MG Cancer Cell Toxicity qHTS against the NCATS CANVASS Library (AID 1347351); details: U-118MG viability, CellTiter-Glo luminescence, 72 h; series mostly up to 38.3 µM
Summary of the method: as §1

[5] = COV-362 Cancer Cell Toxicity qHTS against the NCATS CANVASS Library (AID 1347352); details: COV-362 viability, CellTiter-Glo luminescence, 72 h; series mostly up to 38.3 µM
Summary of the method: (§2)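 First, 1000 cells go into each well and rest for 4 hours. Next, an 11-point dilution range is pinned in. Plates then incubate 72 hours before CellTiter-Glo addition and luminescence reading.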

[6] = A2780 Cisplatin Sensitive Ovarian Cancer Cell Toxicity qHTS against the NCATS CANVASS Library (AID 1347353); details: A2780 ovarian cancer viability, ATPLite luminescence, 72 h; at 46.1 µM (top of the series); note: nearly all actives have a fitted effect of over 60% in size
Summary of the method: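 Cells are plated at 750 per well and rest for 4 hours. Compounds are added across eleven concentrations, and incubated 72 hours before ATP is quantified by luminescence.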

[7] = UWB1.289-WTBRCA1 Cancer Cell Toxicity qHTS against the NCATS CANVASS Library (AID 1347354); details: UWB1.289-WTBRCA1 viability, CellTiter-Glo luminescence, 72 h; series mostly up to 38.3 µM
Summary of the method: as §2

[8] = HEK-293 Cancer Cell Toxicity qHTS against the NCATS CANVASS Library (AID 1347355); details: HEK-293 viability, CellTiter-Glo luminescence, 72 h; at 46.1 µM (top of the series); note: nearly all actives have a fitted effect of over 65% in size
Summary of the method: as §2

[9] = HPAF-II 24hr Apoptosis Induction qHTS against the NCATS CANVASS Library (AID 1347356); details: HPAF-II caspase-3/7 Caspase-Glo luminescence; series mostly up to 46.1 µM
Summary of the method: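 Cells seeded at 500 per well, then compounds pin-transferred in an 11-point concentration series. After 24 hours at 37 degrees C, Caspase-Glo 3/7 was added and luminescence measured following 15 min at room temperature.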

[10] = HEK293 18hr Apoptosis Induction qHTS against the NCATS CANVASS Library (AID 1347357); details: HEK293 caspase-3/7 Caspase-Glo luminescence; series mostly up to 46.1 µM
Summary of the method: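 Caspase-3/7 luminescence (DEVD substrate, Caspase-Glo) after 18 h compound exposure of HEK293 cells, 500 cells/well; 11-point series; doxorubicin titration as control.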

[11] = HPAF-II 12hr Apoptosis Induction qHTS against the NCATS CANVASS Library (AID 1347358); details: HPAF-II caspase-3/7 Caspase-Glo luminescence; series mostly up to 46.1 µM
Summary of the method: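 Cells plated at 500 per well are dosed with compound and incubated 12 hours at 37 degrees C. Caspase-Glo 3/7 reagent is added and, after 15 min at room temperature, luminescence proportional to caspase activity is measured.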

[12] = HEK293 24hr Apoptosis Induction qHTS against the NCATS CANVASS Library (AID 1347359); details: HEK293 caspase-3/7 activation, Caspase-Glo luminescence; series mostly up to 46.1 µM
Summary of the method: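 HEK293 cells, 500 per well, exposed to an 11-point compound series for 24 hours at 37 degrees C. Caspase 3/7 activity read by Caspase-Glo luminescence (DEVD substrate) after 15 min at room temperature.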

[13] = HPAF-II 18hr Apoptosis Induction qHTS against the NCATS CANVASS Library (AID 1347360); details: HPAF-II caspase-3/7 luminescence; series mostly up to 46.1 µM
Summary of the method: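 Caspase-Glo 3/7 luminescence (DEVD substrate) after 15 min RT; HPAF-II, 500 cells/well, 18 h compound exposure at 37 degrees C, qHTS series; doxorubicin control 0.1nM - 4uM.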

[14] = HEK293 12hr Apoptosis Induction qHTS against the NCATS CANVASS Library (AID 1347361); details: HEK293 caspase-3/7 Caspase-Glo luminescence; series mostly up to 46.1 µM
Summary of the method: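 500 HEK293 cells/well; cpds pin-transferred, 11-pt conc series; 12 h, 37 degrees C/5% CO2; Caspase-Glo 3/7 added, 15 min RT dark; luminescence.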

[15] = test system: NAD(P)H diaphorase (Clostridium kluyveri); assay: Diaphorse counterscreen qHTS: Assay Interference Panel against the NCATS CANVASS Library (AID 1347362); details: Diaphorase enzyme, resazurin to resorufin fluorescence; series mostly up to 57.5 µM
Summary of the method: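 Clostridium kluyveri diaphorase in PBS + 0.01% Tween-20 preincubated 15 min with compounds. Resazurin and NADH then added for 5 min at room temperature in the dark; resorufin fluorescence read (ex 525, em 598).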

[16] = target: Luciferin 4-monooxygenase (Photinus pyralis) (UniProt P08659); assay: Firefly luciferase counterscreen qHTS: Assay Interference Panel against the NCATS CANVASS Library (AID 1347363); details: purified firefly luciferase, luminescence inhibition, 5 min; series mostly up to 57.5 µM
Sequence of Luciferin 4-monooxygenase (Photinus pyralis) (P08659 whole entry, looked up): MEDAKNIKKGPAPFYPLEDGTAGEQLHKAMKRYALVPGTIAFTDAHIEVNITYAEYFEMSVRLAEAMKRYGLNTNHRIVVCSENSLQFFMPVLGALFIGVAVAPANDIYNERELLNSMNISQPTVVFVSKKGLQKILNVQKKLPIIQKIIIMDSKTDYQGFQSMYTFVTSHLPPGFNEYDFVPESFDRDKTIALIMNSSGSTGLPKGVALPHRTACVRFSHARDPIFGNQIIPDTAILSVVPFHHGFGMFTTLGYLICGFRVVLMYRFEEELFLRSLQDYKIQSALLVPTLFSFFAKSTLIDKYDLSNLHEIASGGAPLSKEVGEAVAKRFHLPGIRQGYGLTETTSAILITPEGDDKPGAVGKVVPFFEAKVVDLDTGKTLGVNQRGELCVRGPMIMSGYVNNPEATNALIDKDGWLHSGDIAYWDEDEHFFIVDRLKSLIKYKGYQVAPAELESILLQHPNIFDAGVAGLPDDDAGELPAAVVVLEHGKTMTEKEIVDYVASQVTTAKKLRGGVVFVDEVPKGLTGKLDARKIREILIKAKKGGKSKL
Summary of the method: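 Purified P. pyralis luciferase (0.04 ug/mL, 4x reagent) added to Tris-acetate buffer with 0.013 mM D-luciferin, 0.013 mM ATP and 13.3 mM Mg-acetate; compounds preincubated 15 min, then luminescence read after 5 min, RT.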

[17] = KB-8-5-11 Cancer Cell Toxicity qHTS against the NCATS CANVASS Library (AID 1347364); details: KB-8-5-11 MDR cells viability, CellTiter-Glo, 72 h; series mostly up to 46.1 µM; note: nearly all actives have a fitted effect of over 75% in size
Summary of the method: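 Terse: KB-8-5-11, 500 cells/well, 72 hr, 37C/5% CO2, 11-pt titration, CellTiter-Glo readout; confirmatory runs ± 1uM tariquidar in medium.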

[18] = KB-3-1 Cancer Cell Toxicity qHTS against the NCATS CANVASS Library (AID 1347366); details: KB-3-1 viability, CellTiter-Glo luminescence, 72 h; series mostly up to 46.1 µM; note: nearly all actives have a fitted effect of over 75% in size
Summary of the method: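 500 KB-3-1 cells/well; compounds pin-transferred, 11-pnt series; 72 hr, 37C/5% CO2; CellTiter-Glo, 10 min RT; luminescence read-out.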

[19] = qHTS for ATAD5 Agonist screened against the NCATS CANVASS Library (AID 1347367); details: HEK293T ATAD5-luciferase reporter, luminescence, 16 h; series mostly up to 46.1 µM
Summary of the method: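 Luminescence read-out: ATAD5-driven luciferase in stably transfected HEK 293T cells, which rises post-transcriptionally with DNA damage. Cells were exposed 16hr at 37C to test compound; a CellTiter-Fluor fluorescence read (1hr) measured viability first.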

[20] = SDT Cancer Cell Toxicity qHTS against the NCATS CANVASS Library (AID 1347365); details: SDT dog glioma viability, ATP luminescence, 72 h; series mostly up to 46.1 µM;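 note: SDT canine glioma cells 500 per well in 1536 well plates; nearly all actives have a fitted effect of over 60% in size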
Summary of the method: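 Cytotoxicity is measured from cellular ATP: compounds in an 11-point concentration series are pinned onto SDT cells, incubated 72 hr at 37C, then CellTiterGlo is added and luminescence read.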

Measured: outcome

NCCc1c[nH]c2ccccc12
inactive: [1] | [2] | [3] | [4] | [5] | [6] | [7] | [8] | [9] | [10] | [11] | [12] | [13] | [14] | [15] | [16] | [17] | [18] | [19]

NCCc1c[nH]c2ccc(O)cc12
inactive: [1] | [2] | [3] | [4] | [5] | [6] | [7] | [8] | [9] | [10] | [11] | [12] | [13] | [14] | [16] | [17] | [20] | [18] | [19]
